Laboratory results reported in PubChem BioAssay (NCI).
“And” between values parts separate entries of the source, which are not always exact repeats. Identical values can stand only once. The panel holds about 83,000 compounds, 20% with a hit somewhere; the sample as a whole holds those more often.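 Cell lines were cultured in 96-well plates, exposed to a single compound concentration, and assessed for percent growth 48 hours later.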 The source made the active and inactive calls. How the source made its calls: active means growth percent below 10; inactive means the rest.

Columns and labels:
Assay in all cases: NCI-60 one-dose screen, 48 h (100 = growth as untreated, 0 = no growth, -100 = all killed)
Conditions in all cases: 10 µM unless noted
[1] = system: MOLT-4 leukemia
[2] = system: SR leukemia
[3] = system: RPMI-8226 leukemia
[4] = system: OVCAR-8 ovarian
[5] = system: OVCAR-5 ovarian
[6] = system: OVCAR-4 ovarian
[7] = system: SK-OV-3 ovarian
[8] = system: IGROV1 ovarian
[9] = system: OVCAR-3 ovarian
[10] = system: HS 578T breast
[11] = system: NCI/ADR-RES ovarian
[12] = system: T-47D breast
[13] = system: MDA-MB-435 melanoma
[14] = system: SW-620 colon
[15] = system: MCF7 breast
[16] = system: HCT-116 colon
[17] = system: HCC-2998 colon
[18] = system: KM12 colon
[19] = system: BT-549 breast

Measured: growth

COc1ccc(N(CC(=O)NCCC[Te]c2ccccc2)C(=O)c2ccccc2)cc1
active: [7] 1.16% | [16] 9.88%
inactive: [1] 17.9% | [2] 10.3% | [3] 22.5% | [4] 14.2% | [5] 33.4% | [6] 99% | [8] 15.4% | [9] 95.9% | [10] 32.4% | [11] 11.5% | [12] 135% | [13] 101% | [14] 82% | [15] 13.2% | [17] 57.6% | [18] 26.3%

CC(=O)c1cccc(S(=O)(=O)F)c1
inactive: [1] 112% | [2] 76.1% | [3] 101% | [4] 106% | [5] 90.5% | [6] 114% | [7] 109% | [8] 103% | [9] 117% | [10] 96.4% | [11] 96.9% | [12] 110% | [13] 97.8% | [14] 105% | [15] 96.8% | [16] 92.1% | [17] 95.2% | [18] 105%

Cc1cc(C(C)(C)C)ccc1O
inactive: [1] 99.5% | [2] 93.8% | [3] 105% | [4] 102% | [5] 120% | [6] 109% | [7] 100% | [8] 107% | [9] 105% | [10] 99.8% | [11] 98.3% | [12] 103% | [13] 111% | [14] 108% | [15] 101% | [16] 95.6% | [17] 106% | [18] 103%

CCCn1cc2c3c(cccc31)[C@H]1C[C@@H](C)CN(C)[C@@H]1C2
inactive: [1] 77.6% | [2] 71.4% | [3] 48.4% | [4] 89.1% | [5] 84.4% | [6] 80.6% | [7] 87.9% | [8] 35.1% | [9] 84.4% | [10] 83.6% | [11] 78.8% | [12] 72.6% | [19] 89% | [13] 112% | [14] 90.1% | [15] 85% | [16] 53% | [17] 95.7% | [18] 97.6%

CC[C@H](C)[C@H](NC(=O)[C@H]1CCCCN1C)C(=O)N(C)[C@H](C[C@@H](OC(C)=O)c1cccc(C(=O)N[C@@H](Cc2ccccc2)C[C@H](C)C(=O)OC)n1)C(C)C
inactive: [1] 13.6% | [2] 12.2% | [3] 20% | [4] 12% | [5] 39% | [6] 48.8% | [7] 13.8% | [8] 29% | [10] 19.9% | [11] 13.4% | [12] 63.6% | [14] 24.6% | [15] 12.7% | [17] 15.4%
active: [9] -18.1% | [13] -29.2% | [16] -5.08% | [18] 4.26%

Oc1ccccc1C=NCCN=Cc1ccccc1O.[Fe]
inactive: [1] 30.7% | [2] 73.2% | [3] 88.6% | [4] 84.7% | [5] 118% | [6] 117% | [7] 101% | [8] 71.2% | [9] 112% | [10] 77.3% | [11] 104% | [12] 97.7% | [19] 110% | [13] 31.1% | [14] 66.1% | [15] 70.4% | [16] 77% | [17] 111% | [18] 93%

O=C(O)C(O)c1ccc(Cl)cc1 (stereo not given)
inactive: [1] 113% | [2] 102% | [3] 111% and 92.1% | [4] 109% and 103% | [5] 110% | [6] 102% and 109% | [7] 101% and 108% | [8] 110% and 111% | [9] 116% and 104% | [10] 102% and 99.7% | [11] 106% and 107% | [12] 93.1% and 138% | [19] 101% and 103% | [13] 105% and 115% | [14] 107% and 103% | [15] 97.1% and 106% | [16] 93.7% and 95.1% | [17] 98.3% and 108% | [18] 108% and 100%

CCC(=O)C(CC(C)N1CCCCCC1)(c1ccccc1)c1ccccc1 (stereo not given)
inactive: [1] 93.9% | [2] 102% | [3] 99.3% | [4] 97% | [5] 89.1% | [6] 84.2% | [7] 93.6% | [8] 78.6% | [9] 96.5% | [10] 96.7% | [11] 102% | [19] 97.4% | [13] 98.3% | [14] 99.1% | [15] 81.8% | [16] 72.1% | [17] 97.7% | [18] 107%

Nc1ccc(S(=O)(=O)F)cc1
inactive: [1] 93.3% | [2] 84.7% | [3] 98.9% | [4] 107% | [5] 102% | [6] 130% | [7] 105% | [8] 105% | [9] 111% | [11] 107% | [12] 96.4% | [19] 104% | [13] 102% | [14] 105% | [15] 106% | [16] 100% | [17] 103% | [18] 100%

COC(=O)C1=CO[C@@H](C)[C@@H]2CN3CCc4c([nH]c5cc(OC)ccc45)[C@@H]3C[C@H]12
inactive: [1] 94.8% | [2] 92.7% | [3] 94.3% | [4] 95.9% | [5] 95.6% | [6] 107% | [7] 100% | [9] 100% | [10] 94.5% | [11] 93.8% | [12] 93.2% | [13] 107% | [15] 91.1% | [16] 103% | [18] 109%

O=[N+]([O-])c1cc(Cl)c(Cl)c([N+](=O)[O-])c1Cl
inactive: [1] 13.3% | [2] 11.2% | [3] 29.7% | [4] 38.9% | [5] 107% | [6] 29.3% | [7] 105% | [8] 28.9% | [9] 10% | [10] 106% | [11] 80% | [19] 96.8% | [13] 89.3% | [15] 20.1% | [17] 109% | [18] 26%
active: [14] -61.9% | [16] -77.1%

O=C1CCCCC1CN1CCCCC1 (stereo not given)
inactive: [1] 116% | [2] 123% | [3] 108% | [4] 110% | [5] 97.1% | [6] 119% | [7] 97.9% | [9] 100% | [10] 107% | [11] 101% | [19] 117% | [13] 109% | [14] 101% | [15] 90.9% | [16] 101% | [17] 97.8% | [18] 98.1%

CN(C)c1ccc(N)cc1
inactive: [1] 100% and 63.4% | [2] 99% and 33.6% | [3] 93.6% and 21% | [4] 93.7% and 30.2% | [5] 112% and 89.5% | [6] 97.6% and 39.6% | [7] 90% and 70.4% | [8] 94.5% and 61.8% | [9] 106% and 32.4% | [10] 100% and 54.5% | [11] 104% and 85.3% | [19] 107% and 72% | [13] 107% and 43.4% | [14] 99.1% and 65.6% | [15] 87.7% and 30.5% | [16] 117% and 14.8% | [17] 106% | [18] 107% and 34.7%

O=C1NC(=O)C(=Cc2ccccc2)C(=O)N1
inactive: [1] 81.5% and 109% | [2] 89.7% and 107% | [3] 112% and 110% | [4] 104% | [5] 108% | [6] 109% and 112% | [7] 106% and 107% | [9] 102% and 111% | [10] 119% and 103% | [11] 100% and 103% | [12] 94.8% and 105% | [13] 113% and 104% | [14] 103% and 105% | [15] 145% and 102% | [16] 94% and 102% | [17] 99.6% and 117% | [18] 114% and 108%

O=S(=O)(F)c1cccc(Cl)c1C[P+](c1ccccc1)(c1ccccc1)c1ccccc1
inactive: [1] 112% | [2] 95.3% | [3] 74.1% | [4] 84.3% | [5] 94.8% | [6] 90.2% | [7] 89.2% | [8] 85.4% | [9] 96.5% | [10] 103% | [11] 109% | [19] 106% | [13] 84.4% | [15] 103% | [16] 92.4% | [17] 99.4% | [18] 102%

CN1CCN(c2ccc(Cl)cc2)CC1
inactive: [1] 75.6% | [2] 56.2% | [3] 110% | [4] 72.5% | [5] 80.5% | [6] 98.6% | [7] 103% | [8] 68% | [9] 125% | [10] 101% | [11] 70.1% | [19] 83.2% | [13] 97.8% | [14] 46.5% | [15] 62.6% | [16] 31.4% | [17] 105% | [18] 100%
